Laboratory results as given in PubChem BioAssay (EPA / NIEHS).
Records with an inconclusive call do not appear. Active and inactive are the calls of the source. The calls were made as follows: active = hit-call score of the fitted dose curve at least 0.9, where 1 is the maximum; inconclusive = response in the unintended direction; inactive = score below 0.9.

These compounds were tested against Retinoic acid receptor alpha (Homo sapiens) (UniProt P10276) (assay: ATG_RARa_TRANS: Attagene TRANS-FACTORIAL HepG2 Assay for human Retinoic Acid Receptor alpha (RARa) (AID 2283005)).
Method: ATG_TRANS is a cell-based, multiplexed-readout assay that uses HepG2, a human liver cell line, with measurements taken at 24 hours after chemical dosing in a 24-well plate.ATG_RARa_TRANS is one of 30 assay component(s) measured or calculated from the ATG_TRANS assay. It is designed to make measurements of mRNA induction, a form of inducible reporter, as detected with fluorescence intensity signals by Reverse transcription polymerase chain reaction (RT-PCR) and Capillary electrophoresis technology.Data from the assay component ATG_RARa_TRANS was analyzed into 1 assay endpoint. This assay endpoint, ATG_RARa_TRANS, was analyzed in the positive analysis fitting direction relative to DMSO as the negative control and baseline of activity. Using a type of inducible reporter, measures of mRNA for gain-of-signal activity can be used to understand the reporter gene at the transcription factor-level as they relate to the gene RARA. Furthermore, this assay endpoint can be referred to as a primary readout, because this assay has produced multiple assay endpoints where this one serves a reporter gene function. To generalize the intended target to other relatable targets, this assay endpoint is annotated to the nuclear receptor intended target family, where the subfamily is non-steroidal.
Human liver HepG2 cells are transiently transfected with multiple reporter transcription units (MRTUs) in 6-well plates using FuGene 6 reagent (Roche; 3 ml FuGene/1 mg DNA). The MRTU constructs are regulated by a cis-regulating element (promoter). […] A major difference between the CIS and TRANS system is that in CIS activities of endogenous TFs are measured, whereas the TRANS assay evaluates changes in activities of exogenous, chimeric NR-Gal4 proteins. […] At the end of 24 hour incubation, total RNA was isolated using TriZol reagent (Invitrogen). The isolated RNA is then reverse-transcribed using oligo(dT) primer and Mo-MLV reverse transcriptase (Invitrogen) with DNAse I (Ambion) treatment for 30 min. The one-tenth of the produced cDNA was amplified by PCR using Taq DNA polymerase (Invitrogen) and two reporter sequence-specific primers. The PCR products were fluorescently labeled by primer extension with 6-arboxyfluorescein (6-FAM) 5'-labeled reporter sequence-specific primer (2 min at 95 C, 20 s at 68 C and 10 min at 72 C) and these products were digested with 5U of HpaI (New England Biolabs) for 2h at 37 C. The fragments were purified using Qiaquick PCR columns (Qiagen), analyzed on an ABI 3130xL genetic analyzer (Applied Biosystems) with peak positions identified by using a set of X-rhodamine (ROX)-labeled MapMarker1000 molecular weight standards (BioVentures). The raw capillary electrophoresis data was processed using Attagraph software (Attagene).

Chain of Retinoic acid receptor alpha (Homo sapiens) (P10276 whole entry, looked up): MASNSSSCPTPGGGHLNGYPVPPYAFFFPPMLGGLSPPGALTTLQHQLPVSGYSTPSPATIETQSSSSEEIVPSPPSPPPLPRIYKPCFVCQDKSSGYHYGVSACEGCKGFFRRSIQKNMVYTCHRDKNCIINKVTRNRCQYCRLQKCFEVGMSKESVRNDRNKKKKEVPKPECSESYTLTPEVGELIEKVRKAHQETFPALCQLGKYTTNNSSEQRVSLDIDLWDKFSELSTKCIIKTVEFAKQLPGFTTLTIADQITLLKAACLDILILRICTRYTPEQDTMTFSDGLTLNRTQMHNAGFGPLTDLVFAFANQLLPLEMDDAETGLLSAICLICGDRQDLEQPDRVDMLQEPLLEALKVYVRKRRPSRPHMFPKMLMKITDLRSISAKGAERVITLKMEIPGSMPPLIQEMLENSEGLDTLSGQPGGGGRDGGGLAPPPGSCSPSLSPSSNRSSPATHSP

| Structure (SMILES) | outcome |
| --- | --- |
| CC(=O)Nc1c(I)c(NC(C)=O)c(I)c(C(=O)O)c1I | inactive |
| NC(=O)c1ccc(N)cc1 | inactive |
| CN1CCCC1 | inactive |
| CCOC(=O)CC(=O)OCC | inactive |
| CCC(C)(CCC(C)C)C(=O)O (centres undefined) | inactive |
| CCCCCC1CCCC(=O)O1 (centres undefined) | inactive |
| Cc1ccnc(N)c1 | inactive |
| CCOc1ccc2c(c1)C(C)CC(C)(C)N2 (centres undefined) | inactive |
| CC(=O)c1nccs1 | inactive |
| C/C=C(\C)C(=O)OCC/C=C\CC | inactive |
| CCCCCCC(O)CCCCCCCCCCC(=O)OC (centres undefined) | inactive |
| O=[N+]([O-])c1ccccc1C(F)(F)F | inactive |
| CCCCCCC1CCC(=O)O1 (centres undefined) | inactive |
| CO[Si](CCCNCCN)(OC)OC | inactive |
